Screening data: PubChem, several laboratories
Shown are actives, neighbours in structure and some others; about 3% of the full set was active somewhere.
CHT allo act: human CHT allosteric activation; Q9GZV3; CHT-expressing cells, membrane potential dye, choline EC20; active compounds read high; LV-AA mutant CHT in HEK293 cells; B-score at 10 µM; 0.49% of 310,000 active;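 active means initial fluorescence not abnormally high and integrated response B-score, plate-corrected, over 3 SD above library mean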
Target sequence (Q9GZV3 whole entry, looked up): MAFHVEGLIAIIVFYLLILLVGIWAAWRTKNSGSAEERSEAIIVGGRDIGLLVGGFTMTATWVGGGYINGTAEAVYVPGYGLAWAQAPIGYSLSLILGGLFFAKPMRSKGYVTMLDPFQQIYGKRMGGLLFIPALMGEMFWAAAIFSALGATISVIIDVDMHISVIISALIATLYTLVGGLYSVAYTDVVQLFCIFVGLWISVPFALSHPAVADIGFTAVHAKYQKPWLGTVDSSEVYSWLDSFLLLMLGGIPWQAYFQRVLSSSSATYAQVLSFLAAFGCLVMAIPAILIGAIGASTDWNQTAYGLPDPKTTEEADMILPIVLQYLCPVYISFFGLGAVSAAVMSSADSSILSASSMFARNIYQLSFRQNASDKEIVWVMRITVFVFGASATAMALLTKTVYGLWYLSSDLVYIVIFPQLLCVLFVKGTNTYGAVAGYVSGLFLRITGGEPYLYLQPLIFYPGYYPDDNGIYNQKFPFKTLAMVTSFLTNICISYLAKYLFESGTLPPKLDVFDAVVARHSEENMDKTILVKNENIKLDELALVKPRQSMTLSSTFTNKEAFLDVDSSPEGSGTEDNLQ
NLRP3 yeast inh: blocks the NALP3 inflammasome reconstituted in yeast. Yeast reconstituted NLRP3/ASC/caspase-1, beta-gal luminescence, 24 h. inhibition, % at 10 µM. 0.39% of 330,000 active. AID 2825;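 active means inhibition of 50% or more; inactive means inhibition below 50%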
A1 inh: inhibitors of the anti-apoptotic protein A1, read as caspase activation; MEF A1-2A-BIM cells, Caspase-Glo 3/7 luminescence, 3 h; percent of clofoctol response, vehicle zero; caspase activation, % (test concentration not listed); 0.066% of 330,000 active; AID 2462;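 active means over half of replicate activation scores above 10%, or exactly half above 10 with the replicate mean above 10; inconclusive means replicate mean below 10 yet half the replicates above 10; inactive means over half of replicates below 10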
CHT block: inhibits the human high affinity choline transporter. Q9GZV3. CHT-expressing cells, membrane potential dye, choline response; active compounds read low. B-score at 10 µM. 0.86% of 310,000 active. AID 488975;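 active means B-score over 3 SD under the library average, and starting fluorescence ratio not unusually high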;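 further: choline stimulus applied at its EC90 after an EC20 pre-addition; B-score computed on integrated fluorescence ratio after choline addition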
NALP1 inh: inhibitors of NALP1 inflammasome in yeast. S. cerevisiae NALP1/ASC/caspase-1 growth, X-gal OD620, 72 h. inhibition, % at 10 µM. 0.61% of 280,000 active; in the data active means inhibition mostly above about 24%, no sharp cut-off; inactive means mostly below about 32%
SUMO Mot1 rescue: inhibitors of SUMOylation pathway: yeast Mot1-301 growth rescue; S. cerevisiae Mot1-301 growth rescue, ATP luminescence, 38.5C; percent above DMSO median, 100 means doubled; 1% of 320,000 active; growth rescue, % at 18.8 µM; AID 2716;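 active means every valid replicate shows activation above 250% relative to neutral control wells; inactive means the rest, any valid replicate at or below 250%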
Mot1 SUMO dose: SUMO pathway inhibitors in yeast Mot1-301 growth; 2,300 tested, under 10 active; growth activity, percent, % at 42 µM; shares compounds with SUMO Mot1 rescue; S. cerevisiae Mot1-301 galactose growth, ATP luminescence, 24 h; -100 = growth of slx-deleted rescue strain; AID 493004;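 active means Signal drops as the depositor expects, and the fitted half-maximal dose is no more than ten times the top valid tested dose; inconclusive means Poor fit, or a flat curve whose signal drops by 30% to 70%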;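 further: more negative values mean stronger growth rescue toward the control strain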
Numbers stand for hits.

For CCCNC(=O)c1cc(S(=O)(=O)N2CCCCC2)ccc1N1CCOCC1 the results were CHT allo act inactive, NLRP3 yeast inh inactive, A1 inh inactive, CHT block inactive and SUMO Mot1 rescue inactive.
`COC(=O)c1cc(Cl)c(NC(=O)C(C)C)cc1OC` gave CHT allo act inactive, NLRP3 yeast inh inactive, A1 inh inactive, CHT block inactive, NALP1 inh inactive, SUMO Mot1 rescue 661 and Mot1 SUMO dose inactive.
`Cc1ccc(/C(N)=N/OC(=O)/C=C/c2ccccc2)cc1` gave CHT allo act inactive, NLRP3 yeast inh inactive, A1 inh inactive, CHT block inactive, NALP1 inh inactive, SUMO Mot1 rescue 840 and Mot1 SUMO dose inactive.
COc1ccc(NC(=O)CSc2nnc(-c3cccs3)n2N)cc1S(N)(=O)=O was read as NLRP3 yeast inh inactive, A1 inh inactive and SUMO Mot1 rescue inactive.
For COc1cc(OC)cc(C(=O)NCC2CCCN(C(=O)c3csc(C(C)C)n3)C2)c1 (centres undefined) the results were CHT allo act inactive, NLRP3 yeast inh inactive, A1 inh inactive, CHT block inactive, NALP1 inh inactive and SUMO Mot1 rescue inactive.
CCN(C[C@H]1N[C@@](Cc2ccccc2)(C(=O)OC)[C@H]2C(=O)N(Cc3ccccc3)C(=O)[C@@H]12)C(=O)Nc1ccc(C(F)(F)F)cc1 was read as NLRP3 yeast inh inactive, A1 inh inactive and SUMO Mot1 rescue inactive.
For Cc1nc2ccccc2c(=O)n1CC(=O)N1CCOCC1 the results were CHT allo act inactive, NLRP3 yeast inh inactive, A1 inh inactive, CHT block inactive, NALP1 inh inactive, SUMO Mot1 rescue 687 and Mot1 SUMO dose inactive.
For NN1C(=O)NC(c2ccccc2)(c2ccccc2)C1=O the results were CHT allo act inactive, NLRP3 yeast inh inactive, A1 inh inactive, CHT block inactive, NALP1 inh inactive, SUMO Mot1 rescue 543 and Mot1 SUMO dose inactive.
Cn1c(-c2ccc3c(c2)OCO3)cnc1NC(=O)CCC(=O)NCCc1ccccc1 was read as CHT allo act inactive, NLRP3 yeast inh inactive, A1 inh inactive, CHT block inactive, NALP1 inh inactive, SUMO Mot1 rescue 676 and Mot1 SUMO dose inactive.
Screening CC(C)Sc1nc2ccccc2n1CC(=O)NCc1ccc2c(c1)OCO2 returned CHT allo act inactive, NLRP3 yeast inh inactive, A1 inh inactive, CHT block inactive, NALP1 inh inactive and SUMO Mot1 rescue inactive.
`O=C(N/N=C\c1cn(-c2ccccc2)nc1-c1ccccc1)c1ccc(Br)o1` gave CHT allo act inactive, NLRP3 yeast inh inactive, A1 inh inactive, CHT block inactive, NALP1 inh inactive, SUMO Mot1 rescue active and Mot1 SUMO dose inactive.
Screening Cc1cc(Cn2nc(-c3ccccc3)cc2C(=O)NCC2CC2)on1 returned CHT allo act inactive, NLRP3 yeast inh inactive, A1 inh inactive, CHT block inactive and SUMO Mot1 rescue inactive.
For N#C/C(=C(/O)CN1CCCC1)c1nc(-c2ccccc2)cs1 the results were CHT allo act inactive, NLRP3 yeast inh inactive, A1 inh inactive, CHT block inactive, NALP1 inh inactive and SUMO Mot1 rescue inactive.
`CCCCc1ccc(S(=O)(=O)NNC(=S)NCc2ccco2)cc1` gave CHT allo act inactive, NLRP3 yeast inh inactive, A1 inh inactive, CHT block inactive, NALP1 inh inactive, SUMO Mot1 rescue 545 and Mot1 SUMO dose inactive.
Screening OCCC1CN(Cc2cccc(-n3cccn3)c2)CCN1Cc1ccccc1 (centres undefined) returned CHT allo act inactive, NLRP3 yeast inh inactive, A1 inh inactive, CHT block inactive, NALP1 inh inactive and SUMO Mot1 rescue inactive.
For COc1ccc(NC(=S)NNC(=O)Cn2nc([N+](=O)[O-])cc2C)cc1 the results were CHT allo act inactive, NLRP3 yeast inh inactive, A1 inh inactive, CHT block inactive, NALP1 inh inactive and SUMO Mot1 rescue inactive.
`Cc1nnc(NC(=O)c2ccc(-c3cccc(C(F)(F)F)c3)o2)s1` gave CHT allo act inactive, NLRP3 yeast inh inactive, A1 inh inactive, CHT block inactive, NALP1 inh inactive, SUMO Mot1 rescue active and Mot1 SUMO dose inactive.
CCN(C[C@H]1N[C@@](CC)(C(=O)OC)[C@H]2C(=O)N(C)C(=O)[C@@H]12)C(=O)COC was read as NLRP3 yeast inh inactive.
For O=C(N=Nc1c(O)n(Cc2ccccc2)c2ccccc12)c1ccc(O)cc1 the results were CHT allo act inactive, NLRP3 yeast inh inactive, A1 inh inactive, CHT block inactive, NALP1 inh inactive and SUMO Mot1 rescue inactive.
For CCCC(O)(c1ccc(Br)cc1)C(CN1CCOCC1)c1ccc(Cl)cc1 (centres undefined) the results were CHT allo act inactive, NLRP3 yeast inh inactive, A1 inh inactive, CHT block inactive, NALP1 inh inactive, SUMO Mot1 rescue 555 and Mot1 SUMO dose inactive.
`COCCCn1c(N)c(-c2nc3ccccc3n2C)c2nc3ccccc3nc21` gave CHT allo act inactive, NLRP3 yeast inh inactive, A1 inh inactive, CHT block inactive, NALP1 inh inactive and SUMO Mot1 rescue inactive.
Screening CCCCNS(=O)(=O)c1ccc(OC)cc1 returned CHT allo act inactive, NLRP3 yeast inh inactive, A1 inh inactive, CHT block inactive, NALP1 inh inactive, SUMO Mot1 rescue 495 and Mot1 SUMO dose inactive.
Screening CC(=O)c1ccc(NC(=O)C(C)N2CCN(C/C=C/c3ccccc3)CC2)cc1 (centres undefined) returned CHT allo act inactive, NLRP3 yeast inh inactive, A1 inh inactive, CHT block inactive, NALP1 inh inactive and SUMO Mot1 rescue inactive.
COc1ccc2c(c1)cc(C(=O)N[C@H](C(=O)N1CCC(C(=O)O)CC1)C(C)C)n2C was read as CHT allo act inactive, NLRP3 yeast inh inactive, A1 inh inactive, CHT block inactive, NALP1 inh inactive and SUMO Mot1 rescue inactive.
COc1ccccc1CNC(=O)C(C)n1nc(C)n2c(cc3occc32)c1=O (centres undefined) was read as CHT allo act inactive, NLRP3 yeast inh inactive, A1 inh inactive, CHT block inactive, NALP1 inh inactive and SUMO Mot1 rescue inactive.
Screening Cc1ccc(C)n1-c1ccc(N(C)C)cc1 returned CHT allo act inactive, NLRP3 yeast inh inactive, A1 inh inactive, CHT block inactive, NALP1 inh inactive, SUMO Mot1 rescue active and Mot1 SUMO dose inactive.
COc1cccc(NC(=S)NC(=O)c2cncc(Br)c2)c1 was read as CHT allo act inactive, NLRP3 yeast inh inactive, A1 inh inactive, CHT block inactive, SUMO Mot1 rescue 983 and Mot1 SUMO dose inactive.
COc1cc(OC)cc(OC(=O)c2ccc3c(=O)n4c(nc3c2)CCC4)c1 was read as CHT allo act inactive, NLRP3 yeast inh inactive, A1 inh inactive, CHT block inactive, SUMO Mot1 rescue 359 and Mot1 SUMO dose inactive.
